About 500 (1.3%) of roughly 39,000 compounds were called active. The full list was thinned out, with actives kept by preference.

The test deals with S. aureus RN4220. Nature of the test: growth inhibition call (relative growth <= 0.2). As to conditions: 50 µM.
As for `C[C@H]1CN([C@@H](C)CO)S(=O)(=O)c2ccc(C#Cc3ccc(F)cc3)cc2O[C@@H]1CN(C)C(=O)CN(C)C`, the growth inhibition call was “inactive”.
Turning to `C[C@H](CO)N1C[C@H](C)[C@H](CN(C)S(=O)(=O)c2ccccc2)Oc2ccc(NS(C)(=O)=O)cc2C1=O`, the growth inhibition call was “inactive”.
As to `O=C1C=C(O)C(=O)c2ccccc21`, the growth inhibition call is “inactive”.
`CCC1OC(=O)CC(O)C(C)C(OC2OC(C)C(O)C(N(C)C)C2O)C(CCN2CC(C)CC(C)C2)CC(C)C(=O)C=CC(C)=CC1COC1OC(C)C(O)C(OC)C1OC` (configuration not stated): the growth inhibition call was “active”.
Take `CC1(C)SC2C(NC(=O)C(N)c3ccccc3)C(=O)N2C1C(=O)[O-].[Na+]` (configuration not stated): the growth inhibition call was “inactive”.
For the molecule `CC(C)N1C[C@H](C)[C@@H](CN(C)Cc2ccc(Oc3ccccc3)cc2)Oc2c(NC(=O)C3CCN(C)CC3)cccc2C1=O`, the growth inhibition call was “inactive”.
For the molecule `C[C@H](CO)N1C[C@H](C)[C@H](CN(C)Cc2ccc3c(c2)OCO3)Oc2c(NC(=O)C3CC3)cccc2C1=O`, the growth inhibition call was “inactive”.
Consider `Cc1noc(C)c1NC(=O)Nc1ccc2c(c1)C(=O)N([C@@H](C)CO)C[C@@H](C)[C@H](CN(C)C(=O)Nc1ccc(C(F)(F)F)cc1)O2`, for which the growth inhibition call was “inactive”.
For `CCc1nc2ccc(C(=O)NC3CCN(Cc4ccccc4)CC3)cn2c1N(C)Cc1cc2ccccc2s1`, the growth inhibition call is “inactive”.
`NCC1OC(OC2C(N)CC(N)C(OC3OC(CO)C(O)C(N)C3O)C2O)C(N)CC1O` (configuration not stated): the growth inhibition call is “active”.
For the molecule `C[C@H]1CN([C@@H](C)CO)C(=O)CCCn2nncc2CO[C@H]1CN(C)C(=O)Nc1cccc(C(F)(F)F)c1`, the growth inhibition call was “active”.
As for `CC(C)c1cc2c(cc1S(=O)(=O)O)[C@@]1(C)CCC[C@@](C)(C(=O)O)[C@@H]1CC2`, the growth inhibition call is “inactive”.
On to `C(=N\C1CCCCCCCCCCC1)/c1ccco1`, for which the growth inhibition call was “inactive”.
On to `CO[C@@H]1CN(C)C(=O)c2ccc(NS(=O)(=O)CC(F)(F)F)cc2OC[C@@H](C)N(C(=O)c2ccc3c(c2)OCO3)C[C@H]1C`, for which the growth inhibition call is “inactive”.
In the case of `Cc1noc(C)c1NC(=O)N(C)C[C@H]1OCCCC[C@@H](C)Oc2ccc(NS(=O)(=O)c3ccc(F)cc3)cc2C(=O)N([C@H](C)CO)C[C@@H]1C` it was “inactive”; in that of `CC(C)(C)[S@@](=O)N1Cc2cc(C(=O)N[C@@H]3CCN(Cc4ccccc4)C3)nc(-c3cccc(-c4ccncc4)c3)c2[C@H]1CCO`, “inactive”; in that of `OCc1cn(-c2ccccc2)nn1`, “inactive”.
In the case of `C[C@@H]1CN([C@H](C)CO)C(=O)c2cccc(NC(=O)Nc3ccc(C(F)(F)F)cc3)c2O[C@@H]1CN(C)C(=O)Nc1ccc(F)cc1` it was “active”; in that of `C[C@H](CO)N1C[C@H](C)[C@H](CN(C)S(C)(=O)=O)Oc2cc(C#Cc3ccc(F)cc3)ccc2S1(=O)=O`, “inactive”.
`CN[C@H]1CN(c2ccc3c(=O)c(C(=O)O)cn(-c4nccs4)c3n2)C[C@@H]1OC`: the growth inhibition call is “inactive”.
For `CN[C@H]1[C@@H](O[C@H]2[C@@H](O[C@H]3[C@@H](O)[C@@H](O)[C@@H](NC(=N)N)[C@@H](O)[C@@H]3NC(=N)N)O[C@@H](C)[C@@]2(O)C=O)O[C@@H](CO)[C@@H](O)[C@@H]1O.CN[C@H]1[C@@H](O[C@H]2[C@@H](O[C@H]3[C@@H](O)[C@@H](O)[C@@H](NC(=N)N)[C@@H](O)[C@@H]3NC(=N)N)O[C@@H](C)[C@@]2(O)C=O)O[C@@H](CO)[C@@H](O)[C@@H]1O.O=S(=O)(O)O.O=S(=O)(O)O.O=S(=O)(O)O`, the growth inhibition call is “inactive”.
`CNC[C@@H]1OCCCC[C@@H](C)Oc2ccc(NC(=O)Nc3ccc(C(F)(F)F)cc3)cc2C(=O)N([C@@H](C)CO)C[C@@H]1C`: the growth inhibition call was “inactive”.
`CC(=O)Oc1cccc(O)c1`: the growth inhibition call was “inactive”.
On to `Cc1noc(C)c1NC(=O)Nc1ccc2c(c1)C(=O)N([C@H](C)CO)C[C@@H](C)[C@@H](CN(C)S(=O)(=O)c1ccc(Cl)cc1)OCCCC[C@H](C)O2`, for which the growth inhibition call is “inactive”.
With `CCOC(=O)c1cc2c(c(-c3ccccc3)n1)[C@@H](CCO[Si](C)(C)C(C)(C)C)N(S(=O)(=O)C(C)(C)C)C2`, the growth inhibition call was “inactive”.
Take `C[C@H](CO)N1C[C@H](C)[C@H](CN(C)C(=O)Nc2ccc(C(F)(F)F)cc2)Oc2c(NS(C)(=O)=O)cccc2C1=O`: the growth inhibition call is “inactive”.
For `Cc1ccc(S(=O)(=O)N(C)C[C@H]2Oc3ccc(NS(=O)(=O)c4c(C)noc4C)cc3CC(=O)N([C@@H](C)CO)C[C@H]2C)cc1`, the growth inhibition call was “inactive”.
As for `CCCCCCc1ccc(O)cc1O` [listing 2 of 2 here], the entry is “active”; as for `C[C@@H]1CCCCO[C@@H](CN(C)C(=O)Nc2ccccc2)[C@@H](C)CN([C@H](C)CO)C(=O)c2cc(NC(=O)Cc3ccccc3)ccc2O1`, “inactive”; as for `CNC[C@@H]1OCCCC[C@H](C)Oc2ccc(NC(=O)Nc3ccc(C(F)(F)F)cc3)cc2C(=O)N([C@H](C)CO)C[C@@H]1C`, “inactive”.
As for `C[C@@H](NS(=O)(=O)c1cccc(F)c1)C(=O)O`, the entry is “inactive”; as for `O=C(C[C@@H]1CC[C@@H]2[C@H](COC[C@@H](O)CN2S(=O)(=O)c2ccc(Cl)cc2)O1)NCC1CCCCC1`, “inactive”; as for `C[C@@H]1CN([C@@H](C)CO)C(=O)CCCn2nncc2CO[C@H]1CN(C)C(=O)Nc1cccc(C(F)(F)F)c1`, “inactive”.
As to `CCCCC[C@@H](O)C[C@@H](O)CC(=O)O[C@@H](CCCCC)C[C@@H](O)CC(=O)OC[C@@H](O)[C@@H](O)[C@@H](O)[C@@H](O)CO`, the growth inhibition call was “inactive”.
With `CCCCCCCCCCCCCCCC(=O)OCC(NC(=O)C(Cl)Cl)C(O)c1ccc([N+](=O)[O-])cc1` (configuration not stated), the growth inhibition call was “inactive”.
`C[C@H](CO)N1C[C@H](C)[C@@H](CN(C)Cc2ccc3c(c2)OCO3)Oc2ccc(NC(=O)Nc3ccc(C(F)(F)F)cc3)cc2C1=O`: the growth inhibition call was “inactive”.
Turning to `C[C@H]1CN([C@@H](C)CO)C(=O)c2cccc(NC(=O)c3cnccn3)c2O[C@H]1CN(C)Cc1ccc(C(=O)O)cc1`, the growth inhibition call is “inactive”.
Consider `CCCCCCc1ccc(O)cc1O` [listing 1 of 2 here], for which the growth inhibition call is “active”.
As for `Cc1noc(C)c1S(=O)(=O)N(C)C[C@@H]1Oc2ccc(NC(=O)NC(C)C)cc2CC(=O)N([C@@H](C)CO)C[C@@H]1C`, the growth inhibition call is “inactive”.
As for `C[N+](C)(C)CCCCNC(=O)[C@@H]1C[C@@H]2C(=O)N[C@@H](CCCC[N+](C)(C)C)C(=O)N2[C@@H]1c1cccc(OCCO)c1`, the growth inhibition call was “inactive”.
On to `C[C@@H]1CCCCO[C@H](CN(C)C(=O)CCCN(C)C)[C@@H](C)CN([C@@H](C)CO)C(=O)c2cc(NC(=O)Nc3cccc4ccccc34)ccc2O1`, for which the growth inhibition call is “inactive”.
As to `C[C@H]1CN([C@@H](C)CO)C(=O)CCCn2nncc2CO[C@@H]1CN(C)S(=O)(=O)c1ccc2c(c1)OCCCO2`, the growth inhibition call is “inactive”.
With `O=C(NC(CO)C(O)c1ccc([N+](=O)[O-])cc1)C(Cl)Cl` (configuration not stated), the growth inhibition call is “active”.
Consider `CNC[C@@H]1OCCCC[C@H](C)Oc2ccc(NC(=O)Nc3ccc(C(F)(F)F)cc3)cc2C(=O)N([C@H](C)CO)C[C@H]1C`, for which the growth inhibition call was “active”.
As for `C[C@@H]1CN([C@@H](C)CO)C(=O)c2cc(NC(=O)Nc3ccc(C(F)(F)F)cc3)ccc2O[C@@H](C)CCCCO[C@H]1CN(C)C(=O)C1CCCCC1`, the entry is “inactive”; as for `COc1ccccc1CNC(=O)C[C@@H]1CC[C@H]2[C@@H](COC[C@@H](O)CN2C(=O)Nc2ccc(Cl)cc2)O1`, “inactive”; as for `O=C(C[C@@H]1C[C@H]2c3cc(NS(=O)(=O)c4ccc(F)cc4)ccc3O[C@H]2[C@@H](CO)O1)NCc1ccc(Oc2ccccc2)cc1`, “inactive”.
In the case of `COc1ccc(NC(=O)N(C)C[C@@H]2OCCCC[C@H](C)Oc3ccc(NS(=O)(=O)c4ccc(Cl)cc4)cc3C(=O)N([C@H](C)CO)C[C@H]2C)cc1` it was “inactive”.
As for `C[C@@H]1CN([C@@H](C)CO)C(=O)c2cc(/C=C/c3ccccc3)cnc2O[C@@H]1CN(C)C(=O)C1CCOCC1`, the entry is “inactive”; as for `C[C@@H]1CCCCO[C@H](CN(C)C(=O)NC2CCCCC2)[C@H](C)CN([C@@H](C)CO)C(=O)c2cc(NC(=O)Nc3ccc4c(c3)OCO4)ccc2O1`, “inactive”; as for `COc1ccccc1NC(=O)Nc1ccc2c(c1)OC[C@@H](C)N(Cc1ccccc1Cl)C[C@@H](C)[C@H](OC)CN(C)C2=O`, “inactive”.
Regarding `Cc1noc(C)c1NC(=O)Nc1ccc2c(c1)C(=O)N([C@H](C)CO)C[C@H](C)[C@@H](CN(C)C(=O)C1CCCCC1)OCCCC[C@@H](C)O2`, the growth inhibition call is “inactive”.
As for `C[C@@H]1CN([C@H](C)CO)C(=O)c2cccc(NC(=O)c3nc4ccccc4s3)c2O[C@@H]1CN(C)Cc1ccc(Cl)c(Cl)c1`, the entry is “inactive”; as for `CO[C@@H]1CN(C)C(=O)c2ccc(NS(=O)(=O)CC(F)(F)F)cc2OC[C@H](C)N(Cc2nccs2)C[C@H]1C`, “inactive”.
Regarding `OC[C@H]1O[C@@H](OCc2ccccc2)[C@H](O)[C@@H](O)[C@@H]1O`, the growth inhibition call is “inactive”.
On to `Cc1cc2nc3ccc(N(C)C)cc3[s+]c2cc1N.[Cl-]`, for which the growth inhibition call is “inactive”.
On to `CNC[C@H]1OCCCC[C@@H](C)Oc2ccc(NC(=O)Nc3ccc(C(F)(F)F)cc3)cc2C(=O)N([C@H](C)CO)C[C@H]1C`, for which the growth inhibition call is “active”.
Regarding `C[C@@H]1CN([C@H](C)CO)C(=O)c2cc(NC(=O)Nc3ccc4c(c3)OCO4)ccc2O[C@@H]1CN(C)Cc1ccc(C(F)(F)F)cc1`, the growth inhibition call is “inactive”.
Take `O=P(O)(O)CN(CCN(CP(=O)(O)O)CP(=O)(O)O)CP(=O)(O)O`: the growth inhibition call is “inactive”.
In the case of `CON=C(C(=O)NC1C(=O)N2C(C(=O)[O-])=C(CSc3nc(=O)c([O-])nn3C)CSC12)c1csc(N)n1.O.O.O.[Na+].[Na+]` (configuration not stated) it was “inactive”.
As for `O=C(CO)N1C[C@H]2C[C@@H]1C[C@@H]2Oc1cccnc1`, the growth inhibition call was “inactive”.
`C[C@@H]1CN([C@H](C)CO)C(=O)Cc2cc(NC(=O)Nc3ccc4c(c3)OCO4)ccc2O[C@H]1CN(C)C(=O)Nc1ccc(C(F)(F)F)cc1`: the growth inhibition call is “inactive”.
Consider `Cc1ccc(S(=O)(=O)N(C)C[C@H]2Oc3c(NS(=O)(=O)c4ccc(F)cc4)cccc3C(=O)N([C@@H](C)CO)C[C@H]2C)cc1`, for which the growth inhibition call is “inactive”.
As to `N[C@@H]1CC[C@@H](c2ccc(Cl)c(Cl)c2)c2ccccc21`, the growth inhibition call was “active”.
As for `CO[C@@H](CN(C)C(=O)C1CCOCC1)[C@H](C)CN(C(=O)Nc1ccc(C(F)(F)F)cc1)[C@@H](C)CO`, the entry is “active”; as for `O=C(CCCCC(=O)N/N=C/c1cc(I)cc(I)c1O)NO`, “active”; as for `COc1ccc(CN(C)C[C@@H]2OCCCC[C@H](C)Oc3ccc(NS(=O)(=O)c4cccs4)cc3C(=O)N([C@@H](C)CO)C[C@H]2C)cc1`, “inactive”.
`CC(=O)OC1CC(OC(C)=O)C2(C)C(CC(OC(C)=O)C3(C)C4=CC(=O)OC(c5ccoc5)C4(C)CCC32)C1(C)C` (configuration not stated): the growth inhibition call is “inactive”.
As to `CC(=O)OC1CC2(C)C(CC(O)C3C4(C)CCC(O)C(C)C4CCC32C)C1=C(CCC=C(C)C)C(=O)O` (configuration not stated), the growth inhibition call is “active”.
In the case of `C[C@@H]1CCCCO[C@@H](CN(C)Cc2ccccc2)[C@H](C)CN([C@H](C)CO)C(=O)c2cc(NC(=O)Nc3ccccc3)ccc2O1`, the growth inhibition call was “inactive”.
As for `O=C(/C=C/c1cccc(-c2cn(CC(=O)N3CCC4(CC3)C(=O)NCN4c3ccccc3)nn2)c1)NO`, the entry is “inactive”.
Take `O=C(C[C@H]1CC=CCCC(=O)OCCNC1=O)NCCO`: the growth inhibition call was “inactive”.

These data come from the antibiotic and cytotoxicity screens of Wong et al. (2023).
